EZH2 inh = EZH2/PRC2 methyltransferase inhibitors, primary screen, biochemical, DELFIA time-resolved fluorescence, single point | PRC2 H3K27 methylation, DELFIA TRF, 1 h | inhibition, % at 12.5 µM | Histone-lysine N-methyltransferase EZH2 (Homo sapiens), Q15910 | actives 0.35% (n = 57,000);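 active = mean inhibition of replicates at least 50% and every single replicate also reaching 50%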;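 note: dimethyl H3K27 on biotinylated H3 21-44 peptide detected by antibody; plate controls were median neutral control wells for no effect and median positive control wells for full effect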
Target sequence (Q15910 whole entry, looked up): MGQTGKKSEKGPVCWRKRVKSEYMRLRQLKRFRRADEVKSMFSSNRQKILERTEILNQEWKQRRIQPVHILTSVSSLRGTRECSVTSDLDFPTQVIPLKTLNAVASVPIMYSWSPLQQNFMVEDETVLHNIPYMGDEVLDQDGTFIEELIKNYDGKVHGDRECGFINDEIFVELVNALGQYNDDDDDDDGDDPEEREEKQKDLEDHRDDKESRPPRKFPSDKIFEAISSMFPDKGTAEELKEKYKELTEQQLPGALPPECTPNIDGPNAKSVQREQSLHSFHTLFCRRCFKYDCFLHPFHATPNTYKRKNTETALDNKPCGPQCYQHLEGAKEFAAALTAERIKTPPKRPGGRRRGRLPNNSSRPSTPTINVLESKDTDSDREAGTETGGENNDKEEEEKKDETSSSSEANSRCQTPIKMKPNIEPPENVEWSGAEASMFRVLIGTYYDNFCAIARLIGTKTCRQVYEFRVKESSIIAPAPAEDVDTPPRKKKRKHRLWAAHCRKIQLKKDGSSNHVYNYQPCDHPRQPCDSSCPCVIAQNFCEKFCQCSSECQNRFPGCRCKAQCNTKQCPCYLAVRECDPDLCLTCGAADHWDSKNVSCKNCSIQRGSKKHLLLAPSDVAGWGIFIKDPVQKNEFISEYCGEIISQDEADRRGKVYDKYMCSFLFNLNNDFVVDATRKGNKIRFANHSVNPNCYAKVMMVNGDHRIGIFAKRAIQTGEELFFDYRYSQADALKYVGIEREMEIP
Active calls of the source: *. Many of the other results were omitted from the sample, so hits are more common in it than they were.

SMILES	EZH2 inh
Cc1occc1-c1nnc(SCC(=O)Nc2ccccc2[N+](=O)[O-])n1-c1ccccc1	-3
COc1cc(-c2oc3cc(O)cc(O)c3c(=O)c2OC2OC(CO)C(O)C(O)C2O)ccc1O (stereo not given)	56*
O=C(CCCCC(=O)N/N=C/c1ccc2ccccc2c1)NO	-4
O=[N+]([O-])c1ccccc1OCCCCSc1ncccn1	5
Cc1ccc2ccc(C(Nc3ccccn3)c3ccc(Cl)c(Cl)c3)c(O)c2n1 (stereo not given)	-17
Cc1c(NC(=O)CN(c2ccc3c(c2)OCCO3)S(C)(=O)=O)c(=O)n(-c2ccccc2)n1C	-9
CC(=O)c1c(O)cc(O[C@@H]2O[C@H](CO)[C@@H](O)[C@H](O)[C@H]2O)cc1O	94*
CNC(=O)c1cc(Oc2ccc(NC(=O)Nc3ccc(Cl)c(C(F)(F)F)c3)cc2)ccn1	57*
O=[N+]([O-])c1nn(-c2ccc(Cl)cc2)n(O)c1=NCc1ccccn1	9
COc1c(OC2OC(CO)C(O)C(O)C2O)ccc(O)c1C(=O)OCc1ccccc1O[C@@H]1O[C@H](CO)[C@@H](O)[C@H](O)[C@H]1O (stereo not given in full)	18
O=C(CSc1nc2ccccc2c(=O)[nH]1)Nc1ccc(Br)c(Cl)c1	55*
CS(=O)(=O)N(CC(=O)Nc1ccccc1C(=O)N1CCOCC1)c1cc(C(F)(F)F)ccc1Cl	17
COc1ccc(Cl)cc1NC(=O)CN1C(=O)c2ccccc2S1(=O)=O	-8
Nc1cc(=O)[nH]c(SCC(=O)N2CCN(c3ccccc3)CC2)n1	-15
COc1ccc(-c2nc(SCC(=O)Nc3ccc(Br)c(Cl)c3)n[nH]2)cc1	57*
C[C@@H]1CN([C@H](C)CO)S(=O)(=O)c2ccc(C3=CCCC3)cc2O[C@@H]1CN(C)C(=O)CC1CC1	15
CCOc1ccccc1-c1nc(SCC(=O)Nc2sc3c(c2C#N)CCCC3)n[nH]1	-27
C[C@@H]1O[C@@H](OC[C@H]2O[C@@H](OCCc3ccccc3)[C@H](O)[C@@H](O)[C@@H]2O)[C@H](O)[C@H](O)[C@H]1O	52*
CC(C)CC#Cc1ccc2c(c1)O[C@H](CN(C)Cc1ccc(C(=O)O)cc1)[C@@H](C)CN([C@H](C)CO)S2(=O)=O	70*
NS(=O)(=O)c1ccc(NC(=O)CN2CCN(C(=O)c3ccccc3)CC2)cc1	4
Cc1ccc(C)c(-c2csc(N)c2C#N)c1	17
O=c1c2ccccc2nc(-c2cccs2)n1NCc1ccccc1F	27
COC(=O)C1=CO[C@@H](O[C@@H]2O[C@H](CO)[C@@H](O)[C@H](O)[C@H]2O)[C@H]2[C@@H]1[C@H](OC(C)=O)C[C@]2(C)O	-12
COC(=O)CCCCCCC(=O)N/N=C/c1ccccc1	22
Cc1coc(C)c1C(=O)CC1(O)C(=O)N(CCc2ccccc2)c2ccc(Cl)cc21 (stereo not given)	-9
SMILES	EZH2 inh
Nc1c(S(=O)(=O)O)cc(Nc2cccc3ccccc23)c2c1C(=O)c1ccccc1C2=O	82*
COc1ccc(NC(=O)CC2NC(=O)NC2=O)cc1 (stereo not given)	-16
COc1cc(Br)c(/C=N/NC(=O)c2ccccc2O)cc1OC	67*
COC(=O)C1=COC(O[C@@H]2O[C@H](CO)[C@@H](O)[C@H](O)[C@H]2O)[C@H]2[C@@H]1[C@H](OC(=O)CCc1ccc(O)cc1)C[C@]2(C)O (stereo not given in full)	2
O=C(CSc1n[nH]c(-c2ccc(Cl)cc2)n1)Nc1ccc(Br)c(Cl)c1	-4
CC12CC(c3ccoc3)OC(=O)C1CCC1(C)C2C2OC(=O)C1(O)C1OC21 (stereo not given)	10
O=C1NC(=O)C(C(CC(=O)c2ccccc2)c2ccccc2Br)C(=O)N1 (stereo not given)	-2
COc1ccc(NC(=O)CSc2nc3ccccc3[nH]2)cc1Cl	-23
Oc1c(C(Nc2ccccn2)c2c(F)cccc2Cl)cc(Cl)c2cccnc12 (stereo not given)	-52
COc1ccc(/C=C/c2cc(O)cc(O[C@@H]3O[C@H](CO)[C@@H](O)[C@H](O)[C@H]3O)c2)cc1	0
CC1(C)CC[C@]2(C(=O)O)CC[C@]3(C)C(=CCC4[C@@]5(C)C[C@@H](O)[C@H](O)[C@@](C)(CO)C5CC[C@]43C)[C@@H]2[C@@H]1O (stereo not given in full)	55*
Cc1ccc2nc(-c3cccnc3)cc(C(=O)NCc3cnn(C)c3)c2c1	4
Cc1cc(Cl)ccc1NC(=O)CN(C)S(=O)(=O)c1ccc(F)cc1	-6
O=C(COc1ccccc1)Nc1ccc2oc(-c3cccc(Cl)c3)nc2c1	1
O=C(Nc1ccccc1C(=O)NCCOc1ccccc1)c1ccc(Cl)cc1	18
C[C@@H]1CN([C@@H](C)CO)C(=O)c2cc(NS(=O)(=O)c3cccs3)ccc2O[C@H]1CN(C)Cc1ccc(-c2ccccc2)cc1	60*
Cc1ccc(N(C(C)C(N)=O)S(C)(=O)=O)cc1C (stereo not given)	1
COc1ccc2c(c1)c(CC(=O)O)c(C)n2C(=O)c1ccc(Cl)cc1	7
CC(C)(C)c1cc(C(C)(C)C)n(-c2ccc(-n3cccc3)cc2)n1	-5
COC(=O)CCCCCCC(=O)N/N=C/c1ccc(-c2cccc(Cl)c2)o1	54*
COc1ccc(-n2nnnc2SCC(=O)Nc2ccc(F)cc2)cc1	0
COc1ccc(NC(=O)CSc2nc3ccccc3c(=O)[nH]2)cc1Cl	-6
Clc1ccc(CSc2nnc(-c3ccco3)n2Cc2ccco2)c(Cl)c1	45
O=C(CSc1nc(C(F)(F)F)cc(=O)[nH]1)Nc1ccc(F)cc1	10
N#Cc1c(-c2ccccc2)nc(SCC(=O)Nc2cccc(C(F)(F)F)c2)[nH]c1=O	39
SMILES	EZH2 inh
CC(=O)Nc1ccc(NC(=O)CN(c2ccc(Cl)c(C(F)(F)F)c2)S(C)(=O)=O)cc1	-27
O=c1cc(-c2ccc(O)cc2)oc2cc(O[C@@H]3O[C@H](CO)[C@@H](O)[C@H](O)[C@H]3O[C@@H]3OC[C@](O)(CO)[C@H]3O)cc(O)c12	-11
COc1cc(O)c(OC)c2c1C(=O)CC(c1ccccc1)O2 (stereo not given)	77*
O=C(CSc1n[nH]c(-c2ccc(Cl)cc2Cl)n1)Nc1cccc(Cl)c1Cl	32
COC(=O)CCCCCCC(=O)N/N=C/c1cccc(Oc2ccccc2)c1	56*
COc1ccc(NC(=O)COc2ccc(CO)cc2OC)cc1	-1
O=C(CSc1nc2ccccc2[nH]1)Nc1ccc(Cl)c(Br)c1	54*
Cn1c(SCC(=O)Nc2ccccc2F)nnc1-c1ccc(Br)cc1	15
